# TAG inh: inhibitors of triacylglycerol accumulation | H9c2 cells, Nile Red lipid (TAG) fluorescence; cells loaded with 200 µM oleic acid | inhibition, % at 12.5 µM | actives 0.66% (n = 230,000) | AID 651582;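 active means pattern-corrected inhibition of lipid staining of at least 50% with the nuclear-stain viability signal not falling by more than 50%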
# FAS TE block: inhibitors of human fatty acid synthase thioesterase domain; inhibition, % at 15 µM; recombinant FAS-TE, OMFH fluorogenic substrate, fluorescence endpoint; actives 0.67% (n = 360,000);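 active means compounds whose normalised, plate-corrected inhibition of enzyme fluorescence in the single-dose primary screen is 50% or more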
# Calpain2 inh: calpain II (pig) inhibition. purified calpain II, fluorogenic peptide substrate, 30 min. inhibition, % at 16 µM. actives 0.37% (n = 220,000);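 active means inhibition above about 50%, limit read from the data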
# aDG glyco act: increases alpha dystroglycan glycosylation; Pro5-aDG cells, alpha-DG glycosylation AlphaScreen (IIH6); 0% Pro5, 100% B10-LARGE cell signal; activation, % at 10 µM; actives 0.22% (n = 360,000); AID 624168;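 active means activation of at least 8% versus controls, or a plate z-score of at least 8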;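 further: Pro5 are CHO cells carrying HIG-tagged alpha-DG that lacks glycosylation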
# H9c2 protect: modulators protecting cardiomyocytes from myocardial damage. actives 0.63% (n = 360,000). protection from H2O2 cell death, % at 20 µM. H9c2 cardiomyocytes, H2O2 injury protection, ATPLite, 2 h;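 active means compounds giving at least 50% protection of heart cells from peroxide-induced death in the single-dose screen, raw or plate-pattern-corrected value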
# beta cell repl: inducers of beta-cell replication in MIN6 cells; MIN6 cells proliferation, ATPlite luminescence, 48 h; cells starved in 0.2% serum; 100% = growth in 10% serum; proliferation, % at 10 µM; actives 0.29% (n = 330,000); AID 2380;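 active means compounds whose signal lies at least 3.5 SD above the mean of all wells on their plate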
# aDG glyco conf: alpha-DG glycosylation activation, confirmation; Pro5-aDG cells, IIH6 AlphaLISA; scaled to LARGE-overexpressing B10 cells as 100%; AID 651671; actives 17% (n = 600); activation, % at 10 µM (by protocol); shares compounds with aDG glyco act;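 active means activation of at least 7% in one or more replicates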;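 further: cells exposed to compound for two days before detection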
# Numbers stand for hits; n = inactive; x = not tested or not shown. Only some compounds are listed: those with a hit (about 2.3% of all), similar ones and a draw of the others.
SMILES,TAG inh,FAS TE block,Calpain2 inh,aDG glyco act,H9c2 protect,beta cell repl,aDG glyco conf
CC[C@]12c3[nH]c4ccc(Cl)cc4c3CCN1C(=O)[C@@H](CC(=O)NCC13CC4CC(CC(C4)C1)C3)C[C@@H]2C(=O)N1CCN(C(=O)c2ccco2)CC1,n,n,x,n,n,x,x
Cc1cc(C)c(S(=O)(=O)O)c(C)n1,n,n,n,6.9,n,n,n
O=C(NCCN1CCC(n2c(=O)[nH]c3ccccc32)CC1)c1ccc(C(F)(F)F)cc1C(F)(F)F,x,n,x,n,x,x,x
Cc1ccc(NS(=O)(=O)c2cc3c4c(cccc4c2)C(=O)NC3=O)cc1,n,n,n,n,n,n,x
COc1ccc(C(C(=O)Nc2ccc(F)cc2)N2CCN(CC(=O)N3CCCC3)CC2)cc1 (centres undefined),x,x,x,8.6,x,x,n
COc1cc(CCc2ccccc2)c(C(=O)O)c(O)c1CC=C(C)C,x,n,x,n,n,x,x
COC(=O)C1=C(C)N(Cc2ccccc2)C(=NCc2ccc(OC)cc2)N[C@H]1c1cccc(F)c1,n,n,x,n,n,n,x
COCCNc1nc(NCCOc2ccccc2)c2sc(-c3ccccc3)cc2n1,n,n,x,7.6,n,x,6.9
Nc1[nH]c(C(=O)c2ccccc2)c(-c2ccccc2C(F)(F)F)c1C(=O)NCc1cccc2ccccc12,x,n,x,n,x,x,x
O=C1C(Cl)=C(NCCCO)C(=O)c2ccccc21,n,n,n,8.7,n,n,3.2
NC(=S)NN=C(c1ccc(Br)cc1)C1CC1,n,n,x,5.7,n,x,n
CCOC(=O)c1c(NC(=O)CN(C)C)sc(C(=O)N(CC)CC)c1C,n,n,n,n,n,n,x
Cc1ccc(NC(=O)CN(C)C(=O)c2cccc(S(=O)(=O)N3CCc4ccccc4C3)c2)cc1,n,n,x,n,n,x,x
Cc1ccc(Sc2cc(NCCCO)c([N+](=O)[O-])c3nonc23)cc1,n,n,n,n,n,n,x
O=C(COC(=O)CN1C(=O)C2CCCCC2C1=O)Nc1c(Cl)cccc1Cl (centres undefined),n,n,x,4.4,n,n,n
CCc1ccccc1NC(=O)COC(=O)c1c(C)nsc1NC,n,n,x,4.0,n,n,n
O=C(Nc1cccc(Oc2ccccc2)c1)c1ccc(-n2cncn2)c2ccoc12,n,n,x,n,n,x,x
CCOC(=O)C1=C(C)OC(N)=C(C#N)C1c1ccc(OC)c(C)c1OC (centres undefined),x,n,n,9.7,n,n,n
CCCCOc1ccc(C(=O)NCC(=O)NCc2ccccn2)cc1,n,n,x,7.3,n,n,n
CN(C)c1ccc(-c2ccnc3c2CC(C)(C(=O)NCC2CCOCC2)O3)cc1 (centres undefined),n,n,x,n,n,x,x
CCOc1c(OC(C)=O)ccc(/C=C/c2ccc3cccc(OC(C)=O)c3n2)c1[N+](=O)[O-],x,n,n,n,n,n,x
Cc1nnc(SCc2ccccn2)n(N)c1=O,n,n,n,3.5,n,n,n
COc1cc(F)ccc1-c1cc(C(=O)Nc2ccc(NC(C)=O)cc2)[nH]n1,n,n,x,n,n,x,x
Cc1cccc(C)c1NC(=O)CSc1nc2[nH]c(=O)cc(O)c2s1,n,n,x,18,n,n,n
COc1cccc(C2CC(=O)Nc3cc(C)c(C)cc32)c1 (centres undefined),n,n,x,n,n,x,x
SMILES,TAG inh,FAS TE block,Calpain2 inh,aDG glyco act,H9c2 protect,beta cell repl,aDG glyco conf
NC(CCc1ccccc1)c1csc(Nc2ccc(C(=O)c3ccccc3)cc2)n1 (centres undefined),n,n,x,8.0,n,x,n
CCN(CCCNC(=O)C1CCN(S(=O)(=O)c2cccc3nonc23)CC1)Cc1ccccc1,n,n,n,8.3,n,n,n
CCn1cc(C2Nc3ccccc3C(=O)N2O)c(C)n1 (centres undefined),n,n,n,n,n,n,x
Cc1cccc(C)c1NC(=O)C(c1ccncc1)N1CCN(C)CC1 (centres undefined),x,x,x,9.8,x,x,n
CCC(c1nnnn1Cc1cccs1)N1CCN(c2nc3ccccc3s2)CC1 (centres undefined),n,n,n,12,n,n,3.4
COCCCNc1nc2c(c(=O)[nH]c(=O)n2C)n1CC(O)COc1ccccc1 (centres undefined),n,n,n,11,n,n,n
